From PubChem BioAssay (Tox21) come the findings set out here.

Results filed as inconclusive are left out. The source made the active and inactive calls. Unless noted, calls come from the whole dose curve; as a rule, active = well fitted curve in the direction sought with a large enough effect in the repeat runs; inconclusive = weak or mixed curves; inactive = no such curve, though single readings can be large; an effect the other way counts as inactive or inconclusive.

Assay [1] in a line: A CellTox Green Cytotoxicity Assay to monitor cytotoxicity in HEK293 cells - 32 hour (AID 1224881). Note: nearly all actives have a fitted effect of over 40% in size. Note: potency is the fitted concentration of half-maximal effect. A digest of the protocol:
(§1)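 HEK293 cells, 600/well, were preincubated 5 hours and then exposed to compounds at 37 C for up to 40 hours. A cell-impermeant cyanine dye staining dead-cell DNA was read by fluorescence at 0, 8, 16, 24, 32 and 40 h time points.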

A short description of assay [2]: A CellTox Green Cytotoxicity Assay to monitor cytotoxicity in HepG2 cells - 0 hour (AID 1224882). Note: nearly all actives have a fitted effect of over 35% in size. Put shortly:
(§2)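 HepG2 cells, 600/well, preincubated 5 h with CellTox Green dye, then exposed to Tox21 compounds in DMSO at 37 C for up to 40 h. Dead-cell DNA fluorescence read at the indicated time point.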

Assay [3] in a line: A CellTox Green Cytotoxicity Assay to monitor cytotoxicity in HEK293 cells - 8 hour (AID 1224884). Note: nearly all actives have a fitted effect of over 35% in size. Put shortly:
as §1

Assay [4] can be described thus: qHTS RealTime-Glo MT Cell Viability Assay in HepG2 cells - 16 hour (AID 1224885). Note: nearly all actives have a fitted effect of over 50% in size. Put shortly:
(§3)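 HepG2 cells were seeded at 600 cells/well together with NanoLuc luciferase and a cell-permeant prosubstrate, preincubated 5 h at 37 C/5% CO2, then pin-dosed with compounds in DMSO. Nonlytic luminescence from viable cells was read at each time point.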

Assay [5] can be described thus: qHTS RealTime-Glo MT Cell Viability Assay in HEK293 cells - 24 hour (AID 1224886). Note: nearly all actives have a fitted effect of over 50% in size. Note: potency is the fitted concentration of half-maximal effect. Put shortly: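 HEK293 cells were seeded at 600 cells/well together with NanoLuc luciferase and cell-permeant prosubstrate, preincubated 5 h at 37 C/5% CO2, then given compound in DMSO by pintool. Luminescence from viable-cell prosubstrate reduction was read repeatedly over 40 h.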
Assay [6] in a line: A CellTox Green Cytotoxicity Assay to monitor cytotoxicity in HEK293 cells - 16 hour (AID 1224888). Note: nearly all actives have a fitted effect of over 35% in size. A digest of the protocol:
as §1

Assay [7] in a line: qHTS RealTime-Glo MT Cell Viability Assay in HepG2 cells - 0 hour (AID 1224889). Note: nearly all actives have a fitted effect of over 50% in size. A digest of the protocol: as §3
Assay [8] is described as follows: A CellTox Green Cytotoxicity Assay to monitor cytotoxicity in HepG2 cells - 8 hour (AID 1224890). Note: nearly all actives have a fitted effect of over 45% in size. Put shortly: as §2
Assay [9] is described as follows: qHTS assay to identify small molecule antagonists of the estrogen receptor alpha (ER-alpha) signaling pathway using the BG1 cell line in the presence of 0.1 nM 17-beta-estradiol - cell viability counter screen (AID 1259241). Note: nearly all actives have a fitted effect of over 40% in size. A digest of the protocol:
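Cells were plated and left 24 hr, compounds in DMSO were pinned in, 17beta-estradiol was added to 0.1 nM final, and after 22 hr CellTiter-Fluor reagent was added for 30 min before fluorescence was read.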
Background: qHTS replaces the single test concentration by a dilution series.

The nature of assay [10]: qHTS assay to identify small molecule antagonists of the androgen receptor (AR) signaling pathway using the MDA cell line in the presence of 0.5 nM R1881 - cell viability counter screen (AID 1259242). Note: nearly all actives have a fitted effect of over 45% in size. A digest of the protocol:
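MDA-kb2 cells (MMTV-luciferase, AR/GR responsive) were treated with compounds plus 0.5 nM R1881 (final) for 16 hr at 37C, 0% CO2. Viability was then read in the same wells as live-cell protease fluorescence (CellTiter-Fluor, 30 min).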

Assay [11] concerns the target Estrogen receptor (Homo sapiens) (UniProt P03372). Briefly: qHTS assay to identify small molecule antagonists of the estrogen receptor alpha (ER-alpha) signaling pathway using the BG1 cell line in the presence of 0.1 nM 17-beta-estradiol (AID 1259244). Note: nearly all actives have a fitted effect of over 50% in size. Note: potency is the fitted concentration of half-maximal effect. A digest of the protocol: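 VM7Luc4E2 cells (endogenous full-length ER-alpha, 4×ERE-luciferase), kept 5 days in phenol red-free, charcoal-stripped FBS medium; 4,000 cells/well. Compounds added with 0.1 nM (final) 17beta-estradiol, 22 hr at 37C; luminescence read with ONE-Glo after 30 min.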

Assay [12] is described as follows: qHTS assay to identify small molecule HDAC inhibitors (AID 1259364). Note: top concentration of the series differs between compounds; nearly all actives have a fitted effect of over 45% in size. Put shortly:
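Wild-type HCT-116 cells, plated overnight at 37 C, exposed to compounds 2 hr at 37 C; luminogenic HDAC-Glo substrate then added 30 min at room temperature. Luminescence reports relative endogenous class I/II HDAC activity.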

Assay [13] in a line: qHTS assay to identify small molecule HDAC inhibitors - cell viability counter screen (AID 1259365). Put shortly:
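Counter screen in wild-type HCT-116 cells: compounds dissolved in DMSO are pin-transferred onto overnight-plated cells and left 2hr at 37C. ATP-based CellTiter-Glo luminescence then measures viable cells.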

Assay [14] in a line: qHTS assay to identify small molecule agonists of the sonic hedgehog signaling (Shh) pathway - cell viability counter screen (AID 1259366). Note: nearly all actives have a fitted effect of over 50% in size. Note: potency is the fitted concentration of half-maximal effect. A digest of the protocol: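 Cells are plated at 2,000 per well and left 4hr at 37C, 5% CO2 before compound addition. After 23hr of treatment, CellTiter-Fluor reagent is added for 1hr at 37C and fluorescence is measured.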
Assay [15] can be described thus: qHTS assay to identify small molecule antagonists of the sonic hedgehog signaling (Shh) pathway - cell viability counter screen (AID 1259367). Note: nearly all actives have a fitted effect of over 55% in size. Note: potency is the fitted concentration of half-maximal effect. A digest of the protocol: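 After a 4 hr settling period, 3T3 Gli1-Luc cells were treated with DMSO-dissolved chemicals and conditioned medium, kept 24 hr at 37C in 5% CO2, and assayed for viability by CellTiter-Fluor fluorescence following 1 hr reagent incubation.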

A short description of assay [16]: qHTS assay to identify small molecule agonists of the sonic hedgehog signaling (Shh) pathway (AID 1259368; calls by dose curve;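 note: NIH/3T3-derived 3T3Gli1-Luc cells carrying a stable Gli1-driven firefly luciferase reporter; series mostly up to about 92 µM; nearly all actives have a fitted effect of over 15% in size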). A digest of the protocol:
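NIH/3T3-derived 3T3Gli1-Luc cells with stably integrated Gli1-driven firefly luciferase, 2,000 cells/well, compounds added after 4 hr. Incubated 24 hr at 37C, 5% CO2; luminescence read after 30 min with luciferase reagent at room temperature.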

Assay [17] is described as follows: qHTS RealTime-Glo MT Cell Viability Assay in HEK293 cells - 8 hour (AID 1224887). Note: nearly all actives have a fitted effect of over 50% in size. Note: potency is the fitted concentration of half-maximal effect. A digest of the protocol: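 600 cells/well were plated with the nonlytic NanoLuc/prosubstrate reagent, pre-incubated 5 h, then given 23 nL of compound in DMSO. Incubation at 37 C for 40 h, with luminescence from viable-cell-reduced substrate read repeatedly from 0 h.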
Assay [18] is described as follows: qHTS assay to identify small molecule phospholipidosis (PLD) inducers (AID 1259344; active = well fitted curve in the direction sought with a large enough effect; an effect the other way counts as inactive or inconclusive). A digest of the protocol:
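HepG2 cells grown on collagen I take up LipidTOX Red while exposed to compound for 24 h; after fixation they are imaged at 20x and pit metrics are extracted.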

Assay [19] in a line: A CellTox Green Cytotoxicity Assay to monitor cytotoxicity in HepG2 cells - 32 hour (AID 1224883). Note: nearly all actives have a fitted effect of over 50% in size. Put shortly:
as §2

Chain of Estrogen receptor (Homo sapiens) (P03372 whole entry, looked up): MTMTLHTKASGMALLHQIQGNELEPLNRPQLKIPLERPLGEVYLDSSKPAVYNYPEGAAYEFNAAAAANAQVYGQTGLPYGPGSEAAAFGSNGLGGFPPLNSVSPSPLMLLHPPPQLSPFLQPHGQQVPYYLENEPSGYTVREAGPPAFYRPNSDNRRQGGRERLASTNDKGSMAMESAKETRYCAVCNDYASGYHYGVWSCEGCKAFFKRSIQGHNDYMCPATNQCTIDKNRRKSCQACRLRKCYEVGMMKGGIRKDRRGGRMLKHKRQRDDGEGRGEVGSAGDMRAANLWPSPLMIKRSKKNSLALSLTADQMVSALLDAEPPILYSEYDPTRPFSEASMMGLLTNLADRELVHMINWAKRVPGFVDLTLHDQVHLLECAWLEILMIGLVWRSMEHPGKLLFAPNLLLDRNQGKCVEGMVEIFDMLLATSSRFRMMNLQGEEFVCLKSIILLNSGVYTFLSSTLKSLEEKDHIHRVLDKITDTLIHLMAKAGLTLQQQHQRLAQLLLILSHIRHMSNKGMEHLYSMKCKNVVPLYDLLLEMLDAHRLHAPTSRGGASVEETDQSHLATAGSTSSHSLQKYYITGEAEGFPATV

As for `CC(C)NCC(O)COc1ccc(CC(N)=O)cc1` (stereo not drawn), the Potency result in [1], in [2], in assay [3], in [4], in assay [5] and in assay [6] was “inactive” in each case. In addition, the Potency entry in assay [7], in assay [8], in [9], in [10], in [11] and in [12] was “inactive” in each case. Further, the Potency result in assay [14] and in assay [15] was “inactive” each time. Also, the molecule was classed as inactive in [13] and in assay [16].

Turning to `CCCCCC/C=C/C=O`, the Potency result in assay [1], in assay [2], in assay [3], in assay [5], in assay [17] and in [7] was “inactive” each time. The Potency result in [10], in assay [12] and in [14] was “inactive” each time. The outcome in assay [13] and in assay [16] was inactive.

With `Cc1cccc(OCCOc2cccc(C)c2)c1`, the Potency entry in assay [1], in assay [2], in assay [3], in [4], in assay [5] and in assay [17] was “inactive” in each case. In addition, the Potency result in assay [7], in assay [8], in assay [9], in [10], in assay [11] and in assay [12] was “inactive” throughout. In [14], the Potency result is “inactive”. For the same molecule, the molecule was classed as inactive in assay [16].

Turning to `C=CC(=O)OCC(C)OCC(C)OCC(C)OC(=O)C=C` (stereo not drawn), the Potency in [1] was 54.9 µM (active); in [5] it was 43.6 µM (active); in assay [14], 24.3 µM (active); in assay [15], 48.6 µM (active). Besides, the Potency entry in [2], in assay [3], in assay [17], in [6], in assay [7] and in assay [8] was “inactive” in each case. The Potency entry in [9], in [10], in [11] and in assay [12] was “inactive” in each case. Also, the call in assay [13] and in [16] was inactive.

As for `NCCCN(CCO)CCO`, the Potency entry in assay [1], in assay [2], in assay [3], in assay [5], in assay [17] and in assay [6] was “inactive” throughout. Moreover, the Potency entry in assay [7], in [8], in assay [9], in assay [10], in [11] and in assay [12] was “inactive” each time. Further, the Potency result in assay [14] and in assay [15] was “inactive” in each case. For the same molecule, the call in assay [13] and in [16] was inactive.

Turning to `CC(C)NCC(O)c1cc(O)cc(O)c1` (stereo not drawn), the Potency result in assay [1], in assay [2], in assay [4], in [5], in assay [17] and in [6] was “inactive” in each case. In addition, the Potency entry in assay [7], in [8], in assay [9], in assay [10], in assay [18] and in assay [12] was “inactive” in each case. Besides, the Potency entry in assay [14] is “inactive”. The molecule was called inactive in assay [16].

Regarding `Cc1cc(O)ccc1N`, the Potency in assay [1] is 34.9 µM (active); in assay [5], 55.3 µM (active); in assay [17], 43.9 µM (active); in [11], 15.4 µM (active); in assay [14] it was 27.4 µM (active); in [15], 48.8 µM (active). The Potency entry in [2], in [4], in assay [6], in [7] and in assay [8] was “inactive” throughout. Also, the outcome in assay [13] and in assay [16] was inactive.

With `Cl/C(=C\n1cncn1)c1ccc(Cl)cc1Cl`, the Potency result in assay [1], in assay [19], in [3], in assay [4], in assay [5] and in [6] was “inactive” each time. In addition, the Potency entry in [7], in assay [9], in [10], in [18], in assay [14] and in [15] was “inactive” each time. In addition, the outcome in [13] and in [16] was inactive.

For the molecule `COc1ccc(C(C)=O)cc1`, the Potency entry in assay [1], in assay [2], in assay [4], in assay [5], in [7] and in assay [8] was “inactive” each time. Moreover, the Potency result in assay [9], in assay [10], in assay [11], in [12], in assay [14] and in assay [15] was “inactive” throughout. For the same molecule, the outcome in assay [13] and in assay [16] was inactive.
